Experiments:
[1] = target: Protein kinase C eta type (Homo sapiens) (UniProt P24723); conditions: at 1 µM
[2] = target: Protein kinase C eta type (Homo sapiens) (UniProt P24723); conditions: at 10 µM
[3] = target: Protein kinase C theta type (Homo sapiens) (UniProt Q04759); conditions: at 1 µM
[4] = target: Protein kinase C theta type (Homo sapiens) (UniProt Q04759); conditions: at 10 µM
[5] = target: T1, Protein kinase C iota type (Homo sapiens) (UniProt P41743); conditions: at 1 µM
T1 sequence (whole entry): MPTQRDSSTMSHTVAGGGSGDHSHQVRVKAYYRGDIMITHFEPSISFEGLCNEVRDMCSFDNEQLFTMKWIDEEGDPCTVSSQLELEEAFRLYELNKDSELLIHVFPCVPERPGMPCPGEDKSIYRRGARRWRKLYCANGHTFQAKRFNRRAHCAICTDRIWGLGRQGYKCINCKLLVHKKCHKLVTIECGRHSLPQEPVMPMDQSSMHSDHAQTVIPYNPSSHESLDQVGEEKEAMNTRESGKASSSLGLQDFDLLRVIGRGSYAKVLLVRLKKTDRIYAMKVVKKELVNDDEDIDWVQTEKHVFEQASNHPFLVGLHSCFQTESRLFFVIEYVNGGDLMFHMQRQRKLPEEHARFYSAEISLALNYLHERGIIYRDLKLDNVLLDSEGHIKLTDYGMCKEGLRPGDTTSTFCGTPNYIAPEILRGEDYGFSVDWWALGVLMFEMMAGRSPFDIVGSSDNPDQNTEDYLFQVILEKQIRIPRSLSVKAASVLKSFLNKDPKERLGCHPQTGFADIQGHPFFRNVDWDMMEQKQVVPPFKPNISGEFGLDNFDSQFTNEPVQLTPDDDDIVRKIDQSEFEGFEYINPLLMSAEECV

[6] = target: T1, Protein kinase C iota type (Homo sapiens); conditions: at 10 µM
[7] = target: T2, Serine/threonine-protein kinase D1 (Homo sapiens) (UniProt Q15139); conditions: at 1 µM
T2 sequence (whole entry): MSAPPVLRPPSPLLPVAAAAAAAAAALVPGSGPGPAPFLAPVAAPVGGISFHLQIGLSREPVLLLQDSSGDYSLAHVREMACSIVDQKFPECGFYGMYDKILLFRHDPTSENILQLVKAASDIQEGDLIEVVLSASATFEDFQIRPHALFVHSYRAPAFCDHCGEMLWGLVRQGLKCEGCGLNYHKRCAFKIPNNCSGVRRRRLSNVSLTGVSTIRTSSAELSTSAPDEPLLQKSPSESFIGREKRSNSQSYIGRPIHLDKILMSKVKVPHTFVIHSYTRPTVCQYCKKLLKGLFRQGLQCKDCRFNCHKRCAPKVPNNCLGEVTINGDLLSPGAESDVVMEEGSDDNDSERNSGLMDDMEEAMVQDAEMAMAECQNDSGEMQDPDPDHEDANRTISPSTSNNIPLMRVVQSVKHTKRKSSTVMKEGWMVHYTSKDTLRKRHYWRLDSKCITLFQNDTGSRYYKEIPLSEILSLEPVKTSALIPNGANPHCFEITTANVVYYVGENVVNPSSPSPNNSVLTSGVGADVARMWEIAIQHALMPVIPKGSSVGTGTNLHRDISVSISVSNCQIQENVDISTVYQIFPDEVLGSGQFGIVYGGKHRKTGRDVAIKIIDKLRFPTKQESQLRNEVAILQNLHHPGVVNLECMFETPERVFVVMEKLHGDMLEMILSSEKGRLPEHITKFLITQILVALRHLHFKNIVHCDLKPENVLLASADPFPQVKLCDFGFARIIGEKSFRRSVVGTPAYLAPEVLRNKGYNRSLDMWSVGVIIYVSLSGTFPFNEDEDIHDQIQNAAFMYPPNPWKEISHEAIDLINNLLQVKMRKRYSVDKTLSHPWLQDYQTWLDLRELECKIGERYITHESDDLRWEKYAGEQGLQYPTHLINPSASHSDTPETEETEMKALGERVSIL

[8] = target: T2, Serine/threonine-protein kinase D1 (Homo sapiens); conditions: at 10 µM
[9] = target: T3, Serine/threonine-protein kinase D2 (Homo sapiens) (UniProt Q9BZL6); conditions: at 1 µM
T3 sequence (whole entry): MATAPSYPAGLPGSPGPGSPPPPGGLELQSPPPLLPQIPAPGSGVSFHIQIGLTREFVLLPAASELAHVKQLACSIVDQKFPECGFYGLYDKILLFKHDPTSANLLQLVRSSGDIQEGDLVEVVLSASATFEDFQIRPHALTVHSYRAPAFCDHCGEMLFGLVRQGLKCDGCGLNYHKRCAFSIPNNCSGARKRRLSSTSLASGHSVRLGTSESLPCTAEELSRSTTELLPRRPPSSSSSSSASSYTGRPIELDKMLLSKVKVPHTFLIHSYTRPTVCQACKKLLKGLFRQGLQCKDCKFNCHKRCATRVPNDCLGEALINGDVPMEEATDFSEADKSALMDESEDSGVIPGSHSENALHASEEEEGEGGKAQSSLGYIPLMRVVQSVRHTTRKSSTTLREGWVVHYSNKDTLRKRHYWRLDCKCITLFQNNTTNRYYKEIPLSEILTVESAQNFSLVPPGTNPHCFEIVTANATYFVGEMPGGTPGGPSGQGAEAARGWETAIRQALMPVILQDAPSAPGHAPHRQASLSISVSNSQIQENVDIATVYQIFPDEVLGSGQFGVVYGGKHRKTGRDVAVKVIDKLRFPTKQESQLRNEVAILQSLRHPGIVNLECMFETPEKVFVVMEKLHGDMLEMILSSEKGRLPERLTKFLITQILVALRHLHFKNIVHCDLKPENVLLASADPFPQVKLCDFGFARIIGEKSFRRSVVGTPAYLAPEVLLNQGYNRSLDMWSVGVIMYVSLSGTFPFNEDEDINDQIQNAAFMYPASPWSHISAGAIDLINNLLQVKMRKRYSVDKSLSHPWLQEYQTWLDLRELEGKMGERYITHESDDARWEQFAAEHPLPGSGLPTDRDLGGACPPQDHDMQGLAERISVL

[10] = target: T3, Serine/threonine-protein kinase D2 (Homo sapiens); conditions: at 10 µM
[11] = target: T4, cGMP-dependent protein kinase 1 (Homo sapiens) (UniProt Q13976); conditions: at 1 µM
T4 sequence (whole entry): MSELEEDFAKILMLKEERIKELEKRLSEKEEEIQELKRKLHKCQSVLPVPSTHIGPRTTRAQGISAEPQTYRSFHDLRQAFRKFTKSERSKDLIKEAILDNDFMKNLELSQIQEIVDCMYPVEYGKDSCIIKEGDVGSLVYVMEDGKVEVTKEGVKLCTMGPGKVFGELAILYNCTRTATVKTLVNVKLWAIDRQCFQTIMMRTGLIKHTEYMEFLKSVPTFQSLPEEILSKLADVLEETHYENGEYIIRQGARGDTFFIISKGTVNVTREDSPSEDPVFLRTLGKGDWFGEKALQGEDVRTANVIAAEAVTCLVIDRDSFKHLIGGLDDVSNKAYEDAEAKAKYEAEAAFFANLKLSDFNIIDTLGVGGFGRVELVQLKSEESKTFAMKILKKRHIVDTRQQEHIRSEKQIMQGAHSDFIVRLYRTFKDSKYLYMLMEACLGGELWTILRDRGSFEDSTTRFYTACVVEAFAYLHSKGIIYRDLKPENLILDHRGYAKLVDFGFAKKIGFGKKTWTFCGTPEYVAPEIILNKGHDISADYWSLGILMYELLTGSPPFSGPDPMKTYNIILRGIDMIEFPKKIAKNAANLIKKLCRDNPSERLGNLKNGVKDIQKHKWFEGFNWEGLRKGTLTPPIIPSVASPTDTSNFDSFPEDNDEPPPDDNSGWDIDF

[12] = target: T4, cGMP-dependent protein kinase 1 (Homo sapiens); conditions: at 10 µM
[13] = target: T4, cGMP-dependent protein kinase 1 (Homo sapiens); conditions: at 1 µM; remark: listed apart in the source
[14] = target: T4, cGMP-dependent protein kinase 1 (Homo sapiens); conditions: at 10 µM; remark: listed apart in the source
[15] = target: T5, MAP kinase-activated protein kinase 5 (Homo sapiens) (UniProt Q8IW41); conditions: at 1 µM
T5 sequence (whole entry): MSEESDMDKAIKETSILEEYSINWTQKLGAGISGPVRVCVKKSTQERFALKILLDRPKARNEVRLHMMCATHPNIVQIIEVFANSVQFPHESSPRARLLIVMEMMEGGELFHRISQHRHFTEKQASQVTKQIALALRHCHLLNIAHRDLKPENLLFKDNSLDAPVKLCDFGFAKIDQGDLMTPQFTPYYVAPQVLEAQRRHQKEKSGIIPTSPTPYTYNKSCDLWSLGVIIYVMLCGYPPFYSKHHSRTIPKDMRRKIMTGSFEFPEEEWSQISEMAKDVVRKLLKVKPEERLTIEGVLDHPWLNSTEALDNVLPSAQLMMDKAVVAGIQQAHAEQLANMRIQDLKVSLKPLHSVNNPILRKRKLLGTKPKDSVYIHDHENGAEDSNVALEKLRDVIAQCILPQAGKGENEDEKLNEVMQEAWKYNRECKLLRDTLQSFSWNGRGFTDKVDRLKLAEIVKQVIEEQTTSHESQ

[16] = target: T5, MAP kinase-activated protein kinase 5 (Homo sapiens); conditions: at 10 µM
[17] = target: Serine/threonine-protein kinase N2 (Homo sapiens) (UniProt Q16513); conditions: at 1 µM
[18] = target: Serine/threonine-protein kinase N2 (Homo sapiens) (UniProt Q16513); conditions: at 10 µM
[19] = target: Tyrosine-protein kinase FRK (Homo sapiens) (UniProt P42685); conditions: at 1 µM
[20] = target: Tyrosine-protein kinase FRK (Homo sapiens) (UniProt P42685); conditions: at 10 µM

Chain of Protein kinase C theta type (Homo sapiens) (Q04759 whole entry, looked up): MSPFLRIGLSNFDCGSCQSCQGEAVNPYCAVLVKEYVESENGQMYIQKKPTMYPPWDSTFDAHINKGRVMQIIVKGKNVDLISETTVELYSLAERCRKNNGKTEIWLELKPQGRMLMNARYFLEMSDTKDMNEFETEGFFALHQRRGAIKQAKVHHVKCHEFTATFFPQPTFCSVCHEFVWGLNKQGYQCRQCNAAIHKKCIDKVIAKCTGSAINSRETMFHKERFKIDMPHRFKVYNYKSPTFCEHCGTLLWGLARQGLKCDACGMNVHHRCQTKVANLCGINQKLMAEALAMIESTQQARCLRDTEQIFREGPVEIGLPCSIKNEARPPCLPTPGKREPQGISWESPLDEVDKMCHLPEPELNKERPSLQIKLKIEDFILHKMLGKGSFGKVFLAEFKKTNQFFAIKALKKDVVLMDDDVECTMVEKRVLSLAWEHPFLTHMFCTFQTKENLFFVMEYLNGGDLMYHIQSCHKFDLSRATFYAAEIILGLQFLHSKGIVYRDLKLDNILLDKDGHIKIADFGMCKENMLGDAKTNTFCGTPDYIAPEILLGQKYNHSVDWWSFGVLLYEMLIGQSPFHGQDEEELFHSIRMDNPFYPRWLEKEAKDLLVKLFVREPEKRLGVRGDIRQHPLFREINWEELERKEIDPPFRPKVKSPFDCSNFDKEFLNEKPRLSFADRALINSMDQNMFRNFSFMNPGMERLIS
Chain of Serine/threonine-protein kinase N2 (Homo sapiens) (Q16513 whole entry, looked up): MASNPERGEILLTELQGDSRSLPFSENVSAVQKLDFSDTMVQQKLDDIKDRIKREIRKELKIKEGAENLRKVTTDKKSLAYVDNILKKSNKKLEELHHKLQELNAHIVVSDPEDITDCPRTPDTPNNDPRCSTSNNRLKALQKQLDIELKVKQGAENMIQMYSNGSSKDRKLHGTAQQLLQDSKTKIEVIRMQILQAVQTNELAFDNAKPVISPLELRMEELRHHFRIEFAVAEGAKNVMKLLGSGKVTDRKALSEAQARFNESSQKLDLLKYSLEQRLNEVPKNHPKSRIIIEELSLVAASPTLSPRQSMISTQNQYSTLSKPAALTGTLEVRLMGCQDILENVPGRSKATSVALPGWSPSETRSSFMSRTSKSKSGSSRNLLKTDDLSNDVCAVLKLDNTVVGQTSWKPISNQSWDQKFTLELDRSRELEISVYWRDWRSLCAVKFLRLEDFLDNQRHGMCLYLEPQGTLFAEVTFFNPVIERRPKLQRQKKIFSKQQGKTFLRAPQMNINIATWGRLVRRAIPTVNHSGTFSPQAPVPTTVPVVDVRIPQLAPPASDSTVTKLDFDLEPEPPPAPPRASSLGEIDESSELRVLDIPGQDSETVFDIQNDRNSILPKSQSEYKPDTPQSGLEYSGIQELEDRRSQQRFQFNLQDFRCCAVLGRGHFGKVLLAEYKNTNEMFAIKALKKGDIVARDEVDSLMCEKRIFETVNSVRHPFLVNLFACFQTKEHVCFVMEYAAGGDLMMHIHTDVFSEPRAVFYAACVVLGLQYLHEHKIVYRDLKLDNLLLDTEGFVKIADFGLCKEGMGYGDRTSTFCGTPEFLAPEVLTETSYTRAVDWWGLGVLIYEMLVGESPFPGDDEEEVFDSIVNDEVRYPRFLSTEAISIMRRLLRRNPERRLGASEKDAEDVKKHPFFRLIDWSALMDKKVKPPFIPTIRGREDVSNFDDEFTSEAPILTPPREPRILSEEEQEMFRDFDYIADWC
Chain of Tyrosine-protein kinase FRK (Homo sapiens) (P42685 whole entry): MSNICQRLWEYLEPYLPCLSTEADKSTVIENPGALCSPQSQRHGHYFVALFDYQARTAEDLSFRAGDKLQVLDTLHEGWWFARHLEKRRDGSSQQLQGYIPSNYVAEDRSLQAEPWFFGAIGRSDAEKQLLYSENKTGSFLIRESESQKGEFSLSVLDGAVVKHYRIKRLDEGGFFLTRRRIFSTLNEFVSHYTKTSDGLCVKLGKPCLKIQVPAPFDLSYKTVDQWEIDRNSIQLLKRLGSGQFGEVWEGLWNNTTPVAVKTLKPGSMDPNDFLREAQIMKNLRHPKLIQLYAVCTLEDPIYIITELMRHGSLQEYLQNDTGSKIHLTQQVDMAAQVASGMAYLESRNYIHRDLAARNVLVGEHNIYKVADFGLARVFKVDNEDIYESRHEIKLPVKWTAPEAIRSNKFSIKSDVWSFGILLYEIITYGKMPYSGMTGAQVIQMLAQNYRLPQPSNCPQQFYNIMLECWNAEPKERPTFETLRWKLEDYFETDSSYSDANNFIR
Chain of Protein kinase C eta type (Homo sapiens) (P24723 whole entry): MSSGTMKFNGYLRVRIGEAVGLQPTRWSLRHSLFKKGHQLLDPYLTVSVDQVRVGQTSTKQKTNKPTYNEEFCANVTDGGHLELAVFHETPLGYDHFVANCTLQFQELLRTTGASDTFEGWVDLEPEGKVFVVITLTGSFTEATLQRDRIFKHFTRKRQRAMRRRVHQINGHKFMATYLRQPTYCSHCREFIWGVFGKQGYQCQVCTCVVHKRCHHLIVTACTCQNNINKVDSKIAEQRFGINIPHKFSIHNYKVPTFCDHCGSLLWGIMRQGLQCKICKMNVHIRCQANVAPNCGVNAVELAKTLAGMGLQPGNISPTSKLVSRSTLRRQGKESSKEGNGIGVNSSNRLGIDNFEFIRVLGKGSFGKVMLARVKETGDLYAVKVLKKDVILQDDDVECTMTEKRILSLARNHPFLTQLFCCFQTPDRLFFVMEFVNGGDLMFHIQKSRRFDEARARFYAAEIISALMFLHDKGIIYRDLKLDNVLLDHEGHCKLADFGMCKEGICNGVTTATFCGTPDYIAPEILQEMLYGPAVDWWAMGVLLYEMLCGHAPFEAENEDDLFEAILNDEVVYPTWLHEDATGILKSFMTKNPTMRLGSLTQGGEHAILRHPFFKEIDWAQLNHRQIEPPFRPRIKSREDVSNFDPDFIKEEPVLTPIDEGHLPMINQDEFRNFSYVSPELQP

| Compound | residual activity [1] [%] | residual activity [2] [%] | residual activity [3] [%] | residual activity [4] [%] | residual activity [5] | residual activity [6] [%] | residual activity [7] [%] | residual activity [8] [%] | residual activity [9] [%] | residual activity [10] [%] | residual activity [11] [%] | residual activity [12] [%] | residual activity [13] [%] | residual activity [14] [%] | residual activity [15] [%] | residual activity [16] [%] | residual activity [17] [%] | residual activity [18] [%] | residual activity [19] [%] | residual activity [20] [%] |
| --- | --- | --- | --- | --- | --- | --- | --- | --- | --- | --- | --- | --- | --- | --- | --- | --- | --- | --- | --- | --- |
| Cn1nc2c3c(cccc31)C(=O)c1ccccc1-2 | 88 | 89 | 97 | 86 | 105% (inactive) | 105 | 61 | 54 | 108 | 92 | 86 | 95 | 100 | 6 | 76 | 44 | 95 | 77 | 87 | 64 |
| Cc1ccc(S(=O)(=O)/C=C/C#N)cc1 | 80 | 90 | 97 | 77 | 109% (inactive) | 100 | 98 | 84 | 108 | 102 | 85 | 99 | 107 | 92 | 110 | 111 | 90 | 87 | 70 | 82 |
| CCN(CC)CCCCN1c2ccccc2Oc2ccc(Cl)cc21 | 118 | 98 | 123 | 90 | 94% (inactive) | 89 | 92 | 95 | 97 | 109 | 113 | 110 | 97 | 94 | 96 | 112 | 107 | 124 | 105 | 119 |

— ChEMBL document CHEMBL2218924, “A broad activity screen in support of a chemogenomic map for kinase signalling research and drug discovery” (Biochem J, 2013)
